Results on 44 compounds are retold here after PubChem BioAssay (Tox21).

Results filed as inconclusive are left out. Values without a mark were called inactive. Calls of active or inactive are those of the source. Calls come from the whole dose curve; as a rule, active = well fitted curve in the direction sought with a large enough effect in the repeat runs; inconclusive = weak or mixed curves; inactive = no such curve, though single readings can be large; an effect the other way counts as inactive or inconclusive.

The target in experiment [1] is Cytochrome P450 1A2 (Homo sapiens) (UniProt P05177). The experiment is described as follows: Cytochrome P450 Family 1 Subfamily A Member 2 (CYP1A2) small molecule antagonists: luciferase reporter qHTS assay (AID 1671199). For activity change, negative = inhibition: series mostly up to about 120 µM. The method, boiled down: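 Human CYP1A2 activity measured with a P450-Glo proluciferin substrate; compounds in DMSO preincubated 10 min at room temperature with enzyme-substrate mix, then NADPH regeneration system added for 1 h. Luciferin detection reagent, 20 min, luminescence read.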
Cytochrome P450 1A2 (Homo sapiens), sequence (P05177 whole entry, looked up): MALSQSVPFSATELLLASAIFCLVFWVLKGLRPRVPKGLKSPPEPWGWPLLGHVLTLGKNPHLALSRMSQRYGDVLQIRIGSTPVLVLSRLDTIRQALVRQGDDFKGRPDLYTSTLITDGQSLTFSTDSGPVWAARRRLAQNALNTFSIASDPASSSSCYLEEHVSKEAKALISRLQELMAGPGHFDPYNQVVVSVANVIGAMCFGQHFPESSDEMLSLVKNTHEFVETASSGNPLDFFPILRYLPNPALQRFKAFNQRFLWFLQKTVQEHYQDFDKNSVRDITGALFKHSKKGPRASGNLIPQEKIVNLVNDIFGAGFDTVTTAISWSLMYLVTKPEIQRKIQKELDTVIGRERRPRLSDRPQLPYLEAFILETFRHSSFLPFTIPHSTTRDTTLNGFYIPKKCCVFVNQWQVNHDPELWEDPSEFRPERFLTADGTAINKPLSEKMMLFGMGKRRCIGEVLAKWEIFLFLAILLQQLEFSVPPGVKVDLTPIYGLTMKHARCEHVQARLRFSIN
On the technique in general: A reporter such as luciferase makes a cellular process visible.

In experiment [2] the target is Voltage-gated inwardly rectifying potassium channel KCNH2 (Homo sapiens) (UniProt Q12809). The experiment is described as follows: Human Ether-a-go-go-Related Gene (hERG) channel small molecule antagonists: fluorescence cell-based qHTS assay (AID 1671200).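 For activity change, negative = inhibition: hERG-expressing U2OS cells given a thallium stimulus after FluxOR II dye loading; series mostly up to about 77 µM.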 In short, it runs like this: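 hERG-U2OS cells plated overnight at 37 C, loaded with FluxOR II dye 1 h at RT in dark; after 10 min, thallium stimulus added. Fluorescence (480/540 nm) read kinetically for 2 min at 1 s intervals.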
Voltage-gated inwardly rectifying potassium channel KCNH2 (Homo sapiens), sequence (Q12809 whole entry, looked up): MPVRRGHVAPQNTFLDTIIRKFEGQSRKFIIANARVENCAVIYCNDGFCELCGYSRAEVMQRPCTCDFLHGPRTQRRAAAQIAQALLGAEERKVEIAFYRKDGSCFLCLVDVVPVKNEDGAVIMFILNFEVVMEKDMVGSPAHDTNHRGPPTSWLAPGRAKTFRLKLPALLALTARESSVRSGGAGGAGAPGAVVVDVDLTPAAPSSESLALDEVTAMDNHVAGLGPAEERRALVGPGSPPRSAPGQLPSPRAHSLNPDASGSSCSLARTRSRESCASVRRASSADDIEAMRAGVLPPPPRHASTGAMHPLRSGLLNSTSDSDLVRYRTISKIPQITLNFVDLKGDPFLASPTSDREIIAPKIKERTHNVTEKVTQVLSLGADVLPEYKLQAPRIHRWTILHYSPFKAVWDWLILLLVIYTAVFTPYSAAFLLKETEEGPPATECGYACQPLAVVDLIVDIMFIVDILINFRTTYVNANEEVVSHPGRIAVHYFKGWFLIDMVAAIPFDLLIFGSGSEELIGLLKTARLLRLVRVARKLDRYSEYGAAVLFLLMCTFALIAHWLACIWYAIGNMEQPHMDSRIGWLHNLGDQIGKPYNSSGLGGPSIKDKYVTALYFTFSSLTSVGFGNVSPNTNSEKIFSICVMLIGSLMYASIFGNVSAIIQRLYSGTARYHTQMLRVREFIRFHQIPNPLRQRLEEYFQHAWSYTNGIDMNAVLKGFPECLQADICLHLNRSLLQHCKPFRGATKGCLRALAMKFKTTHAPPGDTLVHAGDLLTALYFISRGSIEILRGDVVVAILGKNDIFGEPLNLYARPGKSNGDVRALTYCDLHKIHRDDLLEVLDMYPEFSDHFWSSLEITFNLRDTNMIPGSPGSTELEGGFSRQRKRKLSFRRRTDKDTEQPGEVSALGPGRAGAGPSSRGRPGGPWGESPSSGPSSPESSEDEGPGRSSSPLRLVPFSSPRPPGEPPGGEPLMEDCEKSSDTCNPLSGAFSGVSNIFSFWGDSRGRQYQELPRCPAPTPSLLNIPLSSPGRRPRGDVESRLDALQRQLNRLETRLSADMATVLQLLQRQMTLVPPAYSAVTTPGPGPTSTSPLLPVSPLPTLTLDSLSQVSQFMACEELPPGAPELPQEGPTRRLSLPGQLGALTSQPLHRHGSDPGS

Experiment [3] addresses Cytochrome P450 3A4 (Homo sapiens) (UniProt P08684). The experiment is described as follows: Cytochrome P450 Family 3 Subfamily A Member 4 (CYP3A4) small molecule antagonists: luciferase reporter qHTS assay (AID 1671201). For activity change, negative = inhibition: series mostly up to about 120 µM. In short, it runs like this:
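P450-Glo CYP3A4 luminescent assay: compounds preincubated 10 min at room temperature with enzyme and proluciferin substrate, NADPH regeneration added, 1 h room-temperature reaction, stopped with luciferin detection reagent; luminescence read after 20 min. Ketoconazole positive control.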
% is set by controls: 0 for no effect and ±100 for the full control effect; potency is the fitted concentration of half-maximal effect.
Note: nearly all actives have a fitted effect of over 50% in size.

Cytochrome P450 3A4 (Homo sapiens), sequence (P08684 whole entry, looked up): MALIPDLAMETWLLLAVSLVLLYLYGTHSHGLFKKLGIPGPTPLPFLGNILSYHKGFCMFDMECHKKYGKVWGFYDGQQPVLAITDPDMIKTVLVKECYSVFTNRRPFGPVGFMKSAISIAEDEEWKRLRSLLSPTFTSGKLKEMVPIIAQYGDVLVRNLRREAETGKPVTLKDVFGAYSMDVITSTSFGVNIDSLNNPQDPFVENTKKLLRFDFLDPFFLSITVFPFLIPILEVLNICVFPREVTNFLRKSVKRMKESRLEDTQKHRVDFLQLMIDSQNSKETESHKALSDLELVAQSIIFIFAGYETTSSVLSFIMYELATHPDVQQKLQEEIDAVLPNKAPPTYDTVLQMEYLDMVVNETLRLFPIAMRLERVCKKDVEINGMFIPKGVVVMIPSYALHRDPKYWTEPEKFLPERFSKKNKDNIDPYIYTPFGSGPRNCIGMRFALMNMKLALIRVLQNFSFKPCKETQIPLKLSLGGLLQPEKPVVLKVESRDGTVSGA

Take `CC[C@@]1(O)C(=O)OCc2c1cc1n(c2=O)Cc2cc3c(CN(C)C)c(O)ccc3nc2-1`: the Potency result in experiment [1] and in experiment [2] was “inactive” throughout.
`CCCCCOc1ccccc1/C(=C\SC)n1ccnc1`: the Potency was 2.29 µM (active) in experiment [1] and 15.1 µM (active) in experiment [2].
On to `O=C(O)c1cc(O)c2c(c1)C(=O)c1cccc(O)c1C2=O`, for which the Potency in experiment [1] was 36.7 µM (active). Moreover, the Potency entry in experiment [2] and in experiment [3] was “inactive” throughout.
Regarding `N#CSc1ccc(N)c([N+](=O)[O-])c1`, in experiment [1], the Potency is 1.6 µM (active). Besides, the Potency entry in experiment [2] was “inactive”.
Take `CCOc1nc2cccc(C(=O)OC(C)OC(=O)OC3CCCCC3)c2n1Cc1ccc(-c2ccccc2-c2nn[nH]n2)cc1` (stereo not drawn): the Potency entry in experiment [1] and in experiment [2] was “inactive” each time.
Take `O=[N+]([O-])c1cc(Cl)c(Cl)c(Cl)c1Cl`: the Potency in experiment [1] is 2.24 µM (active). Also, the Potency entry in experiment [2] and in experiment [3] was “inactive” each time.
As for `CC[C@@]1(O)C(=O)OCc2c1cc1n(c2=O)Cc2c-1nc1ccccc1c2/C=N/OC(C)(C)C`, the Potency entry in experiment [1] and in experiment [2] was “inactive” in each case.
With `N/C(=N\N=C\c1ccc(Cl)cc1)N/N=C/c1ccc(Cl)cc1`, the figures for the Potency in experiment [1] and in experiment [2] were 3.63 µM (active) and 2.39 µM (active), respectively.
On the same counts, the results for `O=C(NOCC1CC1)c1ccc(F)c(F)c1Nc1ccc(I)cc1Cl` are 15.5 µM (active) and “inactive”.
The matching figures for `COc1cc(-c2nc(NC(=O)c3cc4cc(C)cc(C)c4n3CC(=O)O)sc2CCC2CCCCC2)c(OC)cc1Cl`: “inactive” and “inactive”.
The matching figures for `CCOC(=O)/C=C(C)/C=C/C=C(C)/C=C/c1c(C)cc(OC)c(C)c1C`: 24.5 µM (active) and “inactive”.
Regarding `Cc1cc(O)c(Cl)c(C)c1Cl`, in experiment [1], the Potency is 17.8 µM (active). In addition, in experiment [2], the Potency entry was “inactive”.
On to `Oc1ccc2c(c1)-c1ccccc1C2`, for which, in experiment [1], the Potency was 5.03 µM (active). Also, the Potency result in experiment [2] was “inactive”.
The matching figures for `COc1cccc2c1C(=O)c1c(O)c3c(c(O)c1C2=O)C[C@@](O)(C(=O)CO)C[C@@H]3O[C@H]1C[C@H](N)[C@H](O[C@@H]2CCCCO2)[C@H](C)O1`: “inactive” and “inactive”.
On to `O=C(NO)C1(NS(=O)(=O)c2ccc(Oc3ccc(F)cc3)cc2)CCOCC1`, for which the Potency result in experiment [1] and in experiment [2] was “inactive” throughout.
In the case of `CCCCCCCCCOC(=O)c1ccc(O)cc1`, the figures for the Potency in experiment [1] and in experiment [3] were 27.9 µM (active) and 39.4 µM (active), respectively. Also, the Potency result in experiment [2] is “inactive”.
On to `C[C@H](CCC(=O)O)[C@H]1CC[C@H]2[C@@H]3CC[C@@H]4C[C@H](O)CC[C@]4(C)[C@H]3CC[C@]12C`, for which the Potency result in experiment [1] and in experiment [2] was “inactive” each time.
`CCCCCCCCCCCC(=O)NCCCN(C)C`: the figures for the Potency in experiment [1] and in experiment [2] were 35.6 µM (active) and 13.8 µM (active), respectively.
Turning to `[O-][n+]1ccccc1SSc1cccc[n+]1[O-]`, in experiment [1], the Potency is 2.81 µM (active). For the same compound, the figures for the activity change, negative = inhibition in experiment [2] and in experiment [3] were 14% [at 15.8 µM] and 7.02% [at 23.6 µM], respectively.
As for `C[C@@H]1C[C@H]2[C@@H]3CCC4=CC(=O)C=C[C@]4(C)[C@@]3(Cl)[C@@H](O)C[C@]2(C)[C@@]1(OC(=O)c1ccco1)C(=O)CCl`, the Potency entry in experiment [1] and in experiment [2] was “inactive” each time.
As for `COC(=O)c1cc(Cl)ccc1OC`, the Potency in experiment [1] is 2.88 µM (active). The Potency result in experiment [2] and in experiment [3] was “inactive” each time.
On to `O=CC=C(c1ccccc1)c1ccccc1`, for which the Potency in experiment [1] is 20.2 µM (active); in experiment [2], 39.2 µM (active). Further, in experiment [3], the Potency entry is “inactive”.
With `OCCN1CCN(CC/C=C2/c3ccccc3Sc3ccc(C(F)(F)F)cc32)CC1`, the Potency in experiment [1] is 19.5 µM (active); in experiment [2] it was 2.13 µM (active).
The matching figures for `Nc1c(Cl)cc(Cl)cc1Cl`: 15.7 µM (active) and “inactive”.
With `CSc1ccc2c(c1)C(N1CCN(C)CC1)Cc1ccccc1S2` (stereo not drawn), the Potency entry in experiment [1] was “inactive”. The Potency in experiment [2] is 1.07 µM (active).
As for `CCN(C(=O)N(CC)c1ccccc1)c1ccccc1`, the Potency entry in experiment [1] and in experiment [2] was “inactive” in each case.
Consider `CC(C)n1nc(-c2cc3cc(O)ccc3[nH]2)c2c(N)ncnc21`, for which the Potency in experiment [1] was 3.63 µM (active). The Potency result in experiment [2] is “inactive”.
As to `Nc1ccc(N)c2ccccc12`, the Potency in experiment [1] is 2.52 µM (active); in experiment [3] it was 3.55 µM (active). The Potency entry in experiment [2] was “inactive”.
On the same counts, the results for `CCCCCCCCCCCCCCCCCC[N+](C)(C)Cc1ccccc1` are 80.4 µM (active), 40.3 µM (active) and 2.78 µM (active).
On the same counts, the results for `C[n+]1ccn(Cc2ccccc2)c1` are “inactive”, “inactive” and “inactive”.
In the case of `CC(NN)c1ccccc1` (stereo not drawn), the Potency entry in experiment [1] is “inactive”. In experiment [2], the activity change, negative = inhibition was -1.06% [at 15.8 µM].
With `Nc1cc(C(F)(F)F)ccc1S`, the Potency in experiment [1] is 12.3 µM (active). Besides, the Potency entry in experiment [2] was “inactive”.
As for `Oc1cccc(-c2c3nc(c(-c4cccc(O)c4)c4ccc([nH]4)c(-c4cccc(O)c4)c4nc(c(-c5cccc(O)c5)c5ccc2[nH]5)CC4)C=C3)c1`, the Potency result in experiment [1] and in experiment [2] was “inactive” in each case.
Regarding `ON=C1CCCC1`, the Potency in experiment [1] was 36.8 µM (active). Besides, in experiment [2], the Potency entry was “inactive”.
On to `CCN(C(=O)c1cc(C)cc(OC[C@H](C)Nc2ccncc2)c1)C(C)C`, for which, in experiment [1], the Potency result is “inactive”. Further, the Potency in experiment [2] is 17.2 µM (active); in experiment [3], 0.992 µM (active).
In the case of `Cc1cccc(N(C)C(=S)Oc2ccc3c(c2)C2CCC3C2)c1` (stereo not drawn), in experiment [1], the Potency was 9.11 µM (active). Also, the Potency result in experiment [2] is “inactive”.
With `Cc1c(C)c2c(c(C)c1O)CCC(C)(COc1ccc(CC3SC(=O)NC3=O)cc1)O2` (stereo not drawn), the Potency result in experiment [1] and in experiment [2] was “inactive” each time.
For `CCCCCCCCCCn1cc[n+](CCCCCCCCCC)c1C`, the Potency in experiment [1] was 71.1 µM (active); in experiment [2], 0.49 µM (active); in experiment [3], 31.8 µM (active).
As to `CCCCN1CCCC[C@H]1C(=O)Nc1c(C)cccc1C`, the Potency in experiment [1] was 17.4 µM (active). For the same compound, the Potency result in experiment [2] was “inactive”.
On to `Cc1[nH]cnc1C[C@H]1CCc2c(C)c3ccccc3n2C1=O`, for which the values for the Potency in experiment [1] and in experiment [2] were 1.74 µM (active) and 5.36 µM (active), respectively.
With `CCCCCCCCCCCCCCCS(=O)(=O)Oc1ccccc1`, the Potency entry in experiment [1], in experiment [2] and in experiment [3] was “inactive” in each case.
With `Clc1ccc2nsnc2c1NC1=NCCN1`, the Potency result in experiment [1], in experiment [2] and in experiment [3] was “inactive” each time.
Take `O=Cc1cc(O)ccc1Br`: the Potency in experiment [1] was 36.1 µM (active). Also, the Potency entry in experiment [2] and in experiment [3] was “inactive” in each case.
For the compound `N#CC1(c2ccc(F)cc2)CCC(=O)CC1`, the Potency entry in experiment [1], in experiment [2] and in experiment [3] was “inactive” in each case.
